Bioassay records deposited in PubChem BioAssay by National Center for Advancing Translational Sciences (NCATS).
BLM helicase inh – qHTS Assay for Inhibitors of Bloom's syndrome helicase (BLM); actives 0.2% (n = 350,000); RecQ-like DNA helicase BLM (Homo sapiens), P54132; recombinant BLM DNA unwinding, fluorescence dequenching; Potency, µM (titrated, usually from 56.1 µM), for inactives: top-dose activity change, negative = inhibition, actives largely listed as inhibitors;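 note: plate controls were vehicle for no effect and no enzyme for full effect; nearly all actives have a fitted effect of over 35% in size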
APE1 inh – qHTS Assay for Inhibitors of the Human Apurinic/apyrimidinic Endonuclease 1 (APE1) | recombinant APE1, TAMRA/BHQ-2 abasic DNA cleavage fluorescence | Potency, µM (highest dose often 65.8 µM), without a hit: top-dose activity change, negative = inhibition, usual class: inhibitors | actives 0.35% (n = 350,000);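 note: plate controls were vehicle for no effect and reference inhibitor for full effect; nearly all actives have a fitted effect of over 55% in size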
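Quantitative HTS: incision of a TAMRA/BHQ-2 double-stranded substrate bearing a tetrahydrofuran abasic site by 0.75 nM APE1 raises fluorescence. Substrate 50 nM final, added after 15 min compound preincubation at room temperature; progress as third-minus-first kinetic read difference.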
GCN5L2 inh – qHTS Assay for Inhibitors of GCN5L2 | GCN5L2 HAT assay, ThioGlo1 CoA-SH fluorescence | Potency, µM (highest dose often 58.9 µM), for the others: at the top dose activity change, negative = inhibition, most hits filed as inhibitors | actives 0.21% (n = 390,000); note: % is set by controls: 0 for no effect and ±100 for the full control effect
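Titration-based screen in which CoA formation is detected via maleimide probe ThioGlo1 (50uM) turning fluorescent on thiol reaction; substrates H3(1-25) 75uM and acetyl-CoA 70uM, GCN5L2 20nM, 20 min incubation at room temperature.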
ERG-DNA inh – qHTS for Small Molecule Inhibitors of the ERG Ets/DNA interaction | Transcriptional regulator ERG (Homo sapiens), P11308 | fluorescence polarization, His-ERG Ets domain / labelled DNA | Potency, µM (doses to about 76.9 µM), for inactives: at the highest dose FP activity, negative = inhibition, most hits filed as inhibitors | actives 0.028% (n = 370,000); active = well fitted inhibition curve with a large enough effect in the polarisation, with a control signal flat; inconclusive = small, poorly fitted or top-dose-only effect, or effect the other way, or a change in a side signal; inactive = no such curve, though single readings can be large or run the other way; the % refers to the polarisation;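 note: polarization taken with two DNA probes labelled with fluorescein and Texas red; % of control where 0% means no effect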
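His-tagged ERG Ets domain (1 uM in the protein solution; 300mM KCl, 50mM Tris-HCl, 1mM EDTA, 1mM DTT, pH 7.5) received compound, then a probe mix of 5 nM fluorescein-DNA and 100nM Texas-615-DNA. Fluorescence polarization was read for both dyes.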
WRN inhibitor – qHTS for Inhibitors of WRN Helicase. Bifunctional 3'-5' exonuclease/ATP-dependent helicase WRN (Homo sapiens), Q14191. WRN helicase unwinding, fluorescent forked duplex, kinetic. Potency, µM (highest dose often 114 µM), for inactives: at the top dose activity change, negative = inhibition, usual class: inhibitors. actives 0.46% (n = 360,000); note: % is set by controls: 0 for no effect and ±100 for the full control effect; nearly all actives have a fitted effect of over 55% in size
Target sequence (Q14191 whole entry, looked up): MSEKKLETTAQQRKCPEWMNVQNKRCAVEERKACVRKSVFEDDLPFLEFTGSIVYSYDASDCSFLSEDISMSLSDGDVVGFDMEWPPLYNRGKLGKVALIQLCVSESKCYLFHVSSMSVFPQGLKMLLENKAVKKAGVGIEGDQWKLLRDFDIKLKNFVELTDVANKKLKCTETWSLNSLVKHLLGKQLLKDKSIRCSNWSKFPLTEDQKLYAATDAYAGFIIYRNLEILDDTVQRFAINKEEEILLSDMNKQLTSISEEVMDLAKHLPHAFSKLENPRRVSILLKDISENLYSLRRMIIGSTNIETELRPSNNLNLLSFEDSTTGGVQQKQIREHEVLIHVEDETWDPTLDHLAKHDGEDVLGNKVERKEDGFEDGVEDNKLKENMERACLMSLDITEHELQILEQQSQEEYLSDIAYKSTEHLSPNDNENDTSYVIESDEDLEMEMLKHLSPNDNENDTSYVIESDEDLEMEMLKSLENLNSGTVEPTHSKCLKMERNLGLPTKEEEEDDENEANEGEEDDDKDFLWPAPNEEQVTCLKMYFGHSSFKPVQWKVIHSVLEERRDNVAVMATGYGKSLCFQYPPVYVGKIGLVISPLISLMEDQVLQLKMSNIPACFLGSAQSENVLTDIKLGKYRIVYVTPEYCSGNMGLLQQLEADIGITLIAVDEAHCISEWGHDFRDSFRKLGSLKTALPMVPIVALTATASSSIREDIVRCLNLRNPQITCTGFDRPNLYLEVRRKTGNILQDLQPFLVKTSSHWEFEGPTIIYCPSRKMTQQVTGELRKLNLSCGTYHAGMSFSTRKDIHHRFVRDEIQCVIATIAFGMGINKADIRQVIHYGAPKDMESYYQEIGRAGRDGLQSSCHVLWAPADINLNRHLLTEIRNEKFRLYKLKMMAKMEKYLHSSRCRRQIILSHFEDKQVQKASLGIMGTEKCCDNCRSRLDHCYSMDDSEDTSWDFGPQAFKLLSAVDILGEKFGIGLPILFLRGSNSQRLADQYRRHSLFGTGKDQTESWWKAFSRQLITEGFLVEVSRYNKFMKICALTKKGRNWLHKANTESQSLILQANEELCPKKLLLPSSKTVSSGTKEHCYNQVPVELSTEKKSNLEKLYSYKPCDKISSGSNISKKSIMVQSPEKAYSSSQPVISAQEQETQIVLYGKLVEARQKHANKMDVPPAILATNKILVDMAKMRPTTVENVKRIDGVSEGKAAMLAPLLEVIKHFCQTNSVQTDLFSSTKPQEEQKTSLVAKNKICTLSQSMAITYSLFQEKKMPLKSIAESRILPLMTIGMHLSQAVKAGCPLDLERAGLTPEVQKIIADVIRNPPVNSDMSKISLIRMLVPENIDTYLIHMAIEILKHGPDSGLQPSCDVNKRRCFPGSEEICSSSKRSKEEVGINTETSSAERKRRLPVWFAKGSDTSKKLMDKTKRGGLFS
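Kinetic fluorescence helicase assay: unwinding of a quenched forked DNA duplex (100 nM final) with 2 mM ATP final raises red fluorescence (525/598 nm). Compounds sat 15 min at room temperature with 20 nM WRN beforehand.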
RECQ1 helicase – qHTS Assay for Inhibitors of RecQ-Like Dna Helicase 1 (RECQ1); RECQ1 DNA unwinding, red fluorescence kinetic read; Potency, µM (series often up to 57.3 µM), for the others: at the highest dose activity, negative = inhibition, actives largely listed as inhibitors; actives 0.54% (n = 240,000); AID 2549, 2010;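 note: plate controls were vehicle for no effect and no enzyme for full effect; nearly all actives have a fitted effect of over 30% in size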
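RECQ1T1 50 nM; forked duplex (20 bp + 30-nt ss tails) 200 nM, ATP 2 mM final; pH 8.0, 2 mM MgCl2, 2.5 ug/ml poly(dI-dC); 15 min compound preincubation; discontinuous kinetic read over 2 h at RT.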
Starred values were filed as active, the others as inactive; i = inactive; ? = inconclusive; . = no result shown; [ ] = remark or other dose. An excerpt weighted towards active compounds, which were near 0.88% of everything screened. Unless noted, calls come from the whole dose curve; as a rule, active = well fitted curve in the direction sought with a large enough effect; inconclusive = small, poorly fitted or top-dose-only effect, or another doubt; inactive = no such curve, though single readings can be large; an effect the other way counts as inactive or inconclusive. Potency is the fitted concentration of half-maximal effect.

SMILES	BLM helicase inh	APE1 inh	GCN5L2 inh	ERG-DNA inh	WRN inhibitor	RECQ1 helicase
CCOc1ccccc1NC(=O)Cn1c(=O)n(CCC(=O)NCc2ccc3c(c2)OCO3)c(=O)c2ccccc21	-14.4%	.	-2.4%	2.6%	.	.
Nc1ccc2cc3[nH]c4cc(N)ccc4c3nc2c1	.	.	.	.	25.1µM*	.
Cc1ccccc1NC(=S)NC(=O)/C=C/c1ccco1	-8.9%	-1.7%	-3.3%	9.0%	79.4µM*	.
COC(=O)c1c(NC(=O)COC(=O)[C@@H](NS(=O)(=O)c2cccc(Cl)c2)C(C)C)sc2c1CCC2	-5.5%	-10.3%	-6.0%	-1.6%	-15.7%	i
Fc1ccc(N=c2ssnc2Cl)c(F)c1	-1.4%	1.1%	7.94µM*	10.3%	31.6µM*	-0.8%
O=C1CC(c2ccco2)CC(O)=C1C=NCC1CCNCC1 (centres undefined)	-3.1%	31.6µM*	-7.5%	-0.6%	-11.5%	i
Cc1cc(=O)cc(C)n1-c1ccc2c(c1)nc(C)n2-c1ccccc1	-0.3%	-3.2%	-8.8%	.	-12.4%	i
CC(=O)Oc1cc(C(=O)OCC(=O)NC23CC4CC(CC(C4)C2)C3)cc(OC(C)=O)c1OC(C)=O	.	.	.	-5.0%	14.1µM*	.
Cc1cc(C)n2nc(C(=O)OCC(=O)c3ccccc3Cl)nc2n1	.	5.0%	-2.3%	.	-2.7%	.
O=C(NCc1ccccc1)c1cc(-c2cccs2)on1	0.3%	0.3%	2.51µM*	3.4%	-5.7%	i
COc1ccc(-n2nc3ccc(NC(=O)c4ccc(C#N)cc4F)cc3n2)cc1Cl	-4.1%	.	-2.8%	-1.0%	.	.
Clc1cccc(-n2ncc3c(N4CCCCC4)ncnc32)c1	-2.1%	.	-1.2%	2.0%	.	.
CCOC(=O)c1ccc(N=c2ssnc2Cl)cc1	-5.9%	-10.4%	12.6µM*	0.0%	22.4µM*	i
NNc1ccccc1C(F)(F)F	-5.3%	35.5µM*	-16.3%	4.3%	?	-14.4%
Cc1cc(/C=C2/C(=N)N3C(=NC2=O)SN=C3S(C)(=O)=O)c(C)n1-c1ccc(F)cc1	-5.5%	-7.1%	-21.7%	5.3%	-10.6%	-5.4%
CNC(=O)c1c(NC(=O)/C=C/c2ccccc2Cl)sc2c1CCC2	-4.8%	.	-12.9%	7.6%	.	.
